# Rows were chosen to be rich in hits. Some 2.8% of all compounds tested hit in one or more screens of this group.
# KDM5B inhibitor – inhibitors of human KDM5B histone demethylase. Q9UGL1. KDM5B demethylase, FDH-coupled NADH fluorescence (FDH is formaldehyde dehydrogenase). Potency, µM (top dose mostly 57.7 µM), actives largely listed as inhibitors. 220,000 compounds, 2.6% hits; also: potency is read from the fitted curve at half-maximal effect; 0% is about no effect; nearly all actives have a fitted effect of over 70% in size
#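 KDM5BΔAP (200 nM final) in 50 mM HEPES pH 7.5, 0.01% Tween-20 was preincubated 10 min at RT with compound over a concentration range. Substrate mix (H3K4me3 12.5 µM, α-KG 25 µM, Fe²⁺, ascorbate, NAD⁺, FDH) was added, and NADH fluorescence change over 30 min gave dose-response curves.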
# IP6K1 inhibitor – inhibitors of human IP6K1; Q92551; IP6K1 kinase, ADP-Glo luminescence, 2 h; stronger effect = lower value; activity change, % (series mostly up to about 58 µM); 140,000 compounds, 0.81% hits; AID 1645851; in the data active = activity change below about -25%; also: % is scaled to controls: 0 for no effect and ±100 for the full control effect
# Target sequence (Q92551 whole entry, looked up): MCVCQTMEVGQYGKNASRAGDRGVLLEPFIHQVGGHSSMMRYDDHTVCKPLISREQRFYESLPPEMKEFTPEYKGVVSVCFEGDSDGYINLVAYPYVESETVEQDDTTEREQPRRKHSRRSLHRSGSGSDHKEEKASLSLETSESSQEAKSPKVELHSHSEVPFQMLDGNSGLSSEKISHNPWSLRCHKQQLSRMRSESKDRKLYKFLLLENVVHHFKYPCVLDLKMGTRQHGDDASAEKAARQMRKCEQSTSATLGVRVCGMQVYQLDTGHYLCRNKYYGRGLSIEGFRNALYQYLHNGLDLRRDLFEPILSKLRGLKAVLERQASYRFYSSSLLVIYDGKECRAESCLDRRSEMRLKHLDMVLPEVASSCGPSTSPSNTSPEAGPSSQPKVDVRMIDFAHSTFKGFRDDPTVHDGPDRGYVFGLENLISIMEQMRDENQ
#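 ADP-Glo luminescence measures ADP made by human IP6K1 during a 2 h RT reaction with ATP/IP6 (mix at 1.3 mM/130 uM); top library doses 57.5 and 19.1 uM final.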
# IP6K1 inh cnf – confirmation of human IP6K1 inhibitors | shares compounds with IP6K1 inhibitor | recombinant IP6K1 kinase, ADP-Glo luminescence, 2 h | Potency, µM (top dose mostly 49 µM), inactives show at the highest dose activity change, negative = inhibition, usual class: inhibitors | 1,200 compounds, 13% hits | AID 1645852; also: potency is read from the fitted curve at half-maximal effect; % is scaled to controls: 0 for no effect and ±100 for the full control effect; nearly all actives have a fitted effect of over 65% in size
# An asterisk follows results filed as active; i = inactive; ? = inconclusive; · = not tested or not shown. Unless noted, calls follow the shape of the dose curve; as a rule, active = well fitted inhibition curve with a large enough effect; inconclusive = small, poorly fitted or top-dose-only effect; inactive = no such curve, though single readings can be large or run the other way.
SMILES,KDM5B inhibitor,IP6K1 inhibitor,IP6K1 inh cnf
O=C(CS)Nc1ccccc1,·,-27.0*,?
Cc1nc(-c2c(Cl)cccc2Cl)sc1C(=O)N1CCCC(C(=O)O)C1 (stereo not drawn),i,·,·
CN(C)Cc1cccc(-c2cc3c(ccn3Cc3cccnc3)c(C3=CCOCC3)n2)c1,39.8µM*,20.7,·
CCCS(=O)(=O)N1CCC2(CC1)C(=O)N(c1cccc(F)c1)C2c1ccccc1 (stereo not drawn),·,-13.1,·
COc1ccc(F)cc1-c1cccc(C(=O)NCCNC(=O)c2ccc(F)cc2)c1,·,-7.2,·
O=C(NC1CCCCC1)c1nc2sccn2c1-c1ccccc1,·,2.9,·
CCOC(=O)c1ccccc1NC(=O)c1c(-c2ccccc2)noc1C,?,-30.7*,-13.8%
Cc1ccc(Nc2ccnc(N3CCC(NC(=O)Cc4cccc(Cl)c4)CC3)n2)cc1,·,-7.4,·
Cc1cccc(-c2cccc(CN3CCC(NC(=O)N(C)C)CC3)c2)c1,·,7.3,·
Cc1nn(-c2ccccc2)c2c1C(C)N(C1CCN(C(=O)C3CCCC3)CC1)C2=O (stereo not drawn),·,3.7,·
COCCNC(=O)[C@H]1C[C@H](Oc2ccccc2)CN1Cc1cn(C)c2ccccc12,i,13.1,·
Cc1noc(-c2ccc(N3CCC(C)CC3)c([N+](=O)[O-])c2)n1,i,-36.3*,?
Cc1ccccc1C(=O)N(C)Cc1ccc(-c2ccccc2)cc1,i,-13.1,·
O=C(c1ccc2c(c1)OCO2)N1CCn2c(nnc2C2CCCNC2)C1 (stereo not drawn),i,3.4,·
Cc1nn2c(c1-c1ccccc1Oc1ccccc1)N(CC1CCOCC1)CCC2,?,5.9,·
CC(C)CCN1CCc2c(sc3ncnc(N4CCN(C)CC4)c23)C1,?,-6.7,·
O=C(O)c1cnc(-c2cc(NCc3ccccn3)nc3[nH]ccc23)c(Cl)c1,?,-5.5,·
O=C1CC2(CCN(CC3CC3)CC2)Oc2cc(Cl)ccc21,?,-0.2,·
Cc1ccc([N+](=O)[O-])cc1S(=O)(=O)N(C)/N=C/c1cnc2ccc(Br)cn12,·,-25.4*,?
O=C1c2ccccc2C(=O)c2c1ccc(O)c2O,·,-26.9*,3.66µM*
Cc1nc2cc(-c3cccc(F)c3)nn2c(C)c1CCC(=O)NC(C)c1ccccc1 (stereo not drawn),?,-25.5*,1.4%
Nc1nc(N)c(S(=O)(=O)c2ccccc2)c(Nc2ccc(Br)cc2)n1,i,-35.9*,?
OC1CCN(Cc2nnc(-c3ccccc3Cl)o2)CC1,i,·,·
COc1cccc(-c2ccc(CN3CCCC(NC(=O)C4CC4)C3)cc2)c1 (stereo not drawn),·,-0.6,·
Cc1ccc(C2=CC(=O)CC(c3ccccc3)C2)cc1 (stereo not drawn),i,·,·
SMILES,KDM5B inhibitor,IP6K1 inhibitor,IP6K1 inh cnf
COC(=O)c1cc(S(=O)(=O)N(C)CC(=O)Nc2ccc(Br)c(C)c2)cn1C,i,·,·
CCC(C)CNC(=S)NC1CC1 (stereo not drawn),i,·,·
COc1ccc(-c2[nH]ncc2CNc2cc(C3CC(O)C3)nc(C)n2)cc1 (stereo not drawn),i,8.4,·
CCN(CC)CCNC(=O)c1c(C)[nH]c(/C=C2\C(=O)Nc3ccc(F)cc32)c1C,·,18.3,·
CCN(Cc1cc(=O)oc2c(C)c(O)ccc12)C1CC1,i,·,·
COc1ccc(OC)c([C@@H]2Nc3ccc(C(=O)O)cc3[C@@H]3C=CC[C@@H]32)c1,?,-27.4*,?
CCN(CCNC(=O)c1cc2c(s1)CN(C1CC1)C2)c1cccc(C)c1,i,22.0,·
CN(Cc1ccc(-c2ccccc2)cc1)Cc1cccn1C,i,-17.5,·
COc1cccc(-c2cc3c(=O)n(CCNC(=O)c4ccc(Cl)cc4)ccn3n2)c1,?,-7.4,·
O=S(=O)(Nc1nc2ccccc2nc1Nc1ccc2c(c1)OCO2)c1cc(Cl)ccc1Cl,i,·,·
O=C(N[C@@H]1CN(Cc2ccccn2)CCC[C@H]1O)c1ccc(OCc2ccccc2)cc1,i,-32.9*,17.3%
CC(=O)Nc1ccc(-c2c(C(C)C)nn(-c3cccc(F)c3)c2OC(C)=O)cc1,i,-1.0,·
Cc1ccc(CNC(=O)c2ccc3c(c2)NC(=O)C(CS(=O)(=O)Cc2cccc(F)c2)N3)cc1 (stereo not drawn),?,-35.3*,-2.9%
Cc1noc(C)c1[S+](=O)([O-])N1CCCC1C(=O)N1CCC(c2nc3ccncc3[nH]2)CC1 (stereo not drawn),·,-30.9*,-13.8%
COC(=O)c1ccccc1NS(=O)(=O)c1c(C)nn(C)c1C,i,·,·
O=C(NCc1cccc(C(F)(F)F)c1)c1ccc2nc(-c3ccncc3)oc2c1,·,-9.8,·
O=C(c1ccc2c(c1)OCO2)N1CCN(c2ccnc3ccnn23)CC1,·,-6.2,·
CCC(O)C(=O)N1CCc2onc(-c3ccc(-c4ccccc4)cc3)c2C1 (stereo not drawn),i,-46.6*,?
Cc1ccccc1-c1nc(-c2c(C)noc2C)cc2cc(CN(C)C)oc12,i,-10.0,·

# Assay outcomes: PubChem BioAssay, National Center for Advancing Translational Sciences (NCATS)
